Experimental data published in PubChem BioAssay (NCATS).
Inconclusive results are not listed. Calls of active or inactive are those of the source. Unless noted, calls come from the whole dose curve; as a rule, active = well fitted curve in either direction with a large enough effect (not every such curve was filed as active); inconclusive = small, poorly fitted or top-dose-only effect, or another doubt; inactive = flat fitted curve, though single readings scatter.

Assays:
[1] = molecular target: Lysosomal acid glucosylceramidase (Homo sapiens) (UniProt P04062); assay: Glucocerebrosidase-p2 (AID 348; in the data active = potency below about 10 µM; note: potency is the fitted concentration of half-maximal effect); settings: purified GBA, blue fluorogenic substrate, 40 min
Outline: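 Compounds titrated from 0.6 nM upwards against 0.2 nM enzyme in pH 5.9 citric acid/KH2PO4, taurocholate, tween-20; blue fluorogenic substrate 80 uM, 40 min room temperature, stopped and read Ex 365/Em 440 for AC50.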

[2] = AP1 Signaling Pathway (AID 357); settings: ME-180 AP-1-bla reporter, EGF-induced, beta-lactamase ratio, 5 h; at 7.69 µM (top of the series) unless noted;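 note: ME-180 reporter cells stimulated with EGF at its EC50 level; % is set by controls: 0 for no effect and ±100 for the full control effect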
Outline: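 Beta-lactamase reporter under AP-1 response element, ME-180 background. Stimulus: EC50 EGF. Compound exposure 5 h, 37 °C. Detection: CCF4, 2.5 h RT, 460/530 nm. Values: AC50 from titration.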

[3] = molecular target: Cytochrome P450 1A2 (Homo sapiens) (UniProt P05177); assay: p450-cyp1a2 (AID 410; calls by dose curve; note: potency is the fitted concentration of half-maximal effect;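 for activity change, negative = inhibition: -100% = full effect of reference inhibitor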); settings: recombinant CYP1A2, luciferin-ME demethylation, luminescence; series mostly up to 11.4 µM
Outline: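 Human CYP1A2 (20nM) demethylated Luciferin-ME at its Km (100uM) in 100mM KPO4. After 10 min compound preincubation, NADPH regeneration ran the reaction 60 min at room temperature. Luciferin was read by luminescence, normalized to 57 uM furafylline.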

[4] = NFAT Signaling Pathway (AID 444); settings: Jurkat NFAT-bla M1, carbachol, beta-lactamase ratio, 5 h; at 7.69 µM (top of the series) unless noted;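 note: carbachol stimulus at about its EC50 of 1 µM final; % is set by controls: 0 for no effect and ±100 for the full control effect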
Outline: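 Jurkat cells with NFAT-driven β-lactamase reporter and co-expressed M1 receptor, stimulated with carbachol (final 1 uM, ~EC50), compound titration, 5 h at 37 °C. CCF4 loaded 1 h at RT; 460/530 nm ratio gave %activity and AC50.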

[5] = Stat Signaling Pathway (AID 446); settings: ME-180 SIE beta-lactamase reporter, IL-6 stimulated, 5 h; at 7.69 µM (top of the series) unless noted;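 note: ME-180 cervical cancer cells given 40 pM IL-6 alongside compound; SIE-controlled beta-lactamase reporter measured as 460/530 nm FRET emission ratio; % is set by controls: 0 for no effect and ±100 for the full control effect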
Outline: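 ME-180 cells carrying a SIE-driven beta-lactamase reporter are stimulated with 40 pM IL-6 for 5 h at 37C in the presence of compound. The 460/530 nm FRET substrate ratio is read after 2.5 h at RT. Data are normalised to 300 pM IL-6 and to 125 nM JAK inhibitor controls.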

[6] = molecular target: Glucocorticoid receptor (Homo sapiens) (UniProt P04150); assay: GR-GFP Redistribution (AID 450;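 active = compounds whose dose series gives a full or clear partial fitted curve of increased nuclear translocation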; note: potency is the fitted concentration of half-maximal effect); settings: U2OS GR-GFP nuclear translocation, laser cytometry, 2 h
[7] = molecular target: Glucocorticoid receptor (Homo sapiens) (UniProt P04150); assay: GR-EFC Redistribution (AID 451; calls by dose curve; note: potency is the fitted concentration of half-maximal effect); settings: CHO-K1 GR-EFC translocation, beta-gal luminescence, 2 h
Outline: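 CHO-K1 cells expressing nuclear EA and GR-ED fragments of b-gal; compounds titrated up to 46 uM final, 2 h at 37 C. GR nuclear translocation read as complemented b-gal luminescence after 1 h RT detection.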

[8] = molecular target: Mitogen-activated protein kinase 10 (Mus musculus) (UniProt Q61831); assay: JNK3 AlphaScreen Assay (AID 530); settings: JNK3 lysate, c-Jun phosphorylation; series mostly up to 11.4 µM;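 note: kinase came from lysate of stimulated human HepG2 cells; signal reports phosphorylation of biotinylated GST-cJun 1-79 at Ser73 with 10 µM ATP; % is set by controls: 0 for no effect and ±100 for the full control effect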
Outline: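 qHTS format: compounds tested as titrations against IL-1beta/TNF-alpha-activated HepG2 lysate JNK3 with biotin-GST-cJun substrate and 10 uM ATP at room temperature. Loss of anti-phospho-cJun AlphaScreen signal indicates inhibition.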

[9] = molecular target: 3',5'-cyclic-AMP phosphodiesterase 4B (Homo sapiens) (UniProt Q07343); assay: qHTS Assay for Inhibitors of PDE-IV (AID 607; active = well fitted activation curve with a large enough effect in the main read-out, with a control signal flat, not every such curve was filed as active; note: % of control where 0% means no effect); settings: HEK293 ACTOne CNG channel cells, membrane potential fluorescence; series mostly up to 22.9 µM
Outline: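 HEK293 ACTOne cells with CNG channel (1000/well), endogenous PDE4; membrane potential dye, compounds up to 22.9 uM final. Fluorescence Ex 535/Em 590; RO 20-1724 (100 uM final) as reference.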

[10] = molecular target: Cytochrome P450 2C9 (Homo sapiens) (UniProt P11712); assay: qHTS Assay for Inhibitors and Substrates of Cytochrome P450 2C9 (AID 883; active = well fitted curve in the direction sought with a large enough effect; an effect the other way counts as inactive or inconclusive; note: nearly all actives have a fitted effect of over 60% in size; note: potency is the fitted concentration of half-maximal effect); settings: recombinant CYP2C9, luciferin-H luminescence, 60 min; series mostly up to 11.4 µM
Outline: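 Human CYP2C9 (10nM) with Luciferin-H at 100uM (its KM) in 25mM KPO4; compound preincubated 10 min at 37C, then NADPH regeneration for 60 min at 37C. Luciferin read by luminescence after detection reagent; normalized to 57uM sulphaphenazole as full inhibition.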

[11] = molecular target: Cytochrome P450 3A4 (Homo sapiens) (UniProt P08684); assay: qHTS Assay for Activators of Cytochrome P450 3A4 (AID 885; active = well fitted curve in the direction sought with a large enough effect; an effect the other way counts as inactive or inconclusive; note: nearly all actives have a fitted effect of over 65% in size); settings: recombinant CYP3A4, Luciferin-PPXE luminescence, 60 min; series mostly up to 11.4 µM
Outline: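 Human CYP3A4 (20 nM) with Luciferin-PPXE at 25 uM (its KM) in 200 mM KPO4; 10 min compound preincubation, then NADPH regeneration and 60 min reaction at RT. Luciferin read by luminescence; normalized to 57 uM ketoconazole full inhibition.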

[12] = molecular target: Cytochrome P450 2C19 (Homo sapiens) (UniProt P33261); assay: qHTS Assay for Inhibitors and Substrates of Cytochrome P450 2C19 (AID 899; active = well fitted curve in the direction sought with a large enough effect; an effect the other way counts as inactive or inconclusive; note: nearly all actives have a fitted effect of over 60% in size; note: potency is the fitted concentration of half-maximal effect); settings: recombinant CYP2C19, luciferin-H EGE luminescence; series mostly up to 11.4 µM
Outline: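 5 nM human CYP2C19 with 10uM Luciferin-H EGE (at KM) in 50mM KPO4, compound preincubated 10 min at 37C, then NADPH regeneration for 60 min at 37C. Luciferin read by luminescence after detection reagent; normalized to 57uM ketoconazole as full inhibition.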

[13] = molecular target: Cytochrome P450 2D6 (Homo sapiens) (UniProt P10635); assay: qHTS Assay for Inhibitors and Substrates of Cytochrome P450 2D6 (AID 891; active = well fitted curve in the direction sought with a large enough effect; an effect the other way counts as inactive or inconclusive; note: nearly all actives have a fitted effect of over 60% in size; note: potency is the fitted concentration of half-maximal effect); settings: recombinant CYP2D6, luciferin-ME EGE luminescence; series mostly up to 11.4 µM
Outline: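 Human CYP2D6 (5 nM) with 30 uM Luciferin-ME EGE (at Km) in 100 mM KPO4, compound preincubated 10 min, then NADPH regeneration system for 60 min at room temperature. Luciferin read by luminescence; normalized to 1.43 uM quinidine.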

[14] = molecular target: Cytochrome P450 3A4 (Homo sapiens) (UniProt P08684); assay: qHTS Assay for Inhibitors and Substrates of Cytochrome P450 3A4 (AID 884; active = well fitted curve in the direction sought with a large enough effect; an effect the other way counts as inactive or inconclusive; note: nearly all actives have a fitted effect of over 50% in size; note: potency is the fitted concentration of half-maximal effect); settings: recombinant CYP3A4, Luciferin-PPXE luminescence; series mostly up to 57.1 µM
Outline: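 20 nM human CYP3A4 with 25 uM Luciferin-PPXE (at KM) in 200 mM KPO4, preincubated 10 min with compound; NADPH regeneration started a 60 min RT reaction. Luciferin detected by luminescence, normalized to 57 uM ketoconazole as full inhibition.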

[15] = qHTS Assay for Identification of Small Molecule Agonists for Hypoxia Response Element Signaling Pathway (AID 914; active = well fitted activation curve with a large enough effect in the signal ratio, with a control signal flat, not every such curve was filed as active; the % refers to the signal ratio; note: % of control where 0% means no effect); settings: ME-180 (cervical carcinoma) HRE-bla reporter, beta-lactamase ratio, CoCl2, 17 h; activation: active compounds read high
Outline: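 Cells were plated overnight, pin-dosed with compound in a titration series, co-stimulated with EC50 CoCl2 and incubated 17 hours at 37 degrees Celsius. CCF4 substrate was then loaded, and AC50 values came from the 460nm/530nm ratio.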

Cytochrome P450 1A2 (Homo sapiens), sequence (P05177 whole entry, looked up): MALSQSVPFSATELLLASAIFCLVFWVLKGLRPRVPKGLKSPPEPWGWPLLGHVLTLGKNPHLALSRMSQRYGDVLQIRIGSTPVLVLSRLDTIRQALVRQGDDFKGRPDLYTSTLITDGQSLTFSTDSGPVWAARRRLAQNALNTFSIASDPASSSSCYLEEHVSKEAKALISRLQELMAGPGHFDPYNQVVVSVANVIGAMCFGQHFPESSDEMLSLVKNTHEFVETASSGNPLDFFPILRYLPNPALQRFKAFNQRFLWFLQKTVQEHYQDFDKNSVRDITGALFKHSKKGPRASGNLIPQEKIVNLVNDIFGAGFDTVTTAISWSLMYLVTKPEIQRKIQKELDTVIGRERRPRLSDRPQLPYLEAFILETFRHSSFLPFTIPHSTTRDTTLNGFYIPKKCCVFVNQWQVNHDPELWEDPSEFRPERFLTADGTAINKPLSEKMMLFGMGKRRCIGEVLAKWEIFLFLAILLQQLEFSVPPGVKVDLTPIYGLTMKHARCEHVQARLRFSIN
Cytochrome P450 3A4 (Homo sapiens), sequence (P08684 whole entry, looked up): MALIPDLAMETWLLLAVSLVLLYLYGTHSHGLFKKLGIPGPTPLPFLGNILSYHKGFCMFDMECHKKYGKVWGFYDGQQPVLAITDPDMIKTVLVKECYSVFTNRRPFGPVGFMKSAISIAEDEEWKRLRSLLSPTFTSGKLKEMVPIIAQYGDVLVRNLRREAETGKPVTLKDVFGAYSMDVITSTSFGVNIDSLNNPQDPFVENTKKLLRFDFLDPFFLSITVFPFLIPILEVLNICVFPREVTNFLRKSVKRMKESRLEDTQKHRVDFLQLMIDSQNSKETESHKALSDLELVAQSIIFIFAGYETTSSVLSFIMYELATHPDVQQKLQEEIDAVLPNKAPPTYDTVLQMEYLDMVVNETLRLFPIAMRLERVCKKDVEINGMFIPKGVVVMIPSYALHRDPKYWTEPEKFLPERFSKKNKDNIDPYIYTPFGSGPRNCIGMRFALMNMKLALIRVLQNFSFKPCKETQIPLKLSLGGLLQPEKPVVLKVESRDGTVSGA
Cytochrome P450 2C19 (Homo sapiens), sequence (P33261 whole entry, looked up): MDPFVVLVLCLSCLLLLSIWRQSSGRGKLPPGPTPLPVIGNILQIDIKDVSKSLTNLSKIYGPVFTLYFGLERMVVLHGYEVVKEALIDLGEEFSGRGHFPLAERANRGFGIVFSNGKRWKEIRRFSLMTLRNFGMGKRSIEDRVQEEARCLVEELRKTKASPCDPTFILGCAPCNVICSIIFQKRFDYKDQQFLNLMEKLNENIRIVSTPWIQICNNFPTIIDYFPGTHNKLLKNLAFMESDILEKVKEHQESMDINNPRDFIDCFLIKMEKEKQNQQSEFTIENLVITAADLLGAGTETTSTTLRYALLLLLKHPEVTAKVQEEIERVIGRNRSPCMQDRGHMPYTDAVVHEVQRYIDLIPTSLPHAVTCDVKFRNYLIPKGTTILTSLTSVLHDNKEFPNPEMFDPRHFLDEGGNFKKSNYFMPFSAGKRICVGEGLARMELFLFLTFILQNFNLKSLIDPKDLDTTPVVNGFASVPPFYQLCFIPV
Glucocorticoid receptor (Homo sapiens), sequence (P04150 whole entry, looked up, the tested form may be a part): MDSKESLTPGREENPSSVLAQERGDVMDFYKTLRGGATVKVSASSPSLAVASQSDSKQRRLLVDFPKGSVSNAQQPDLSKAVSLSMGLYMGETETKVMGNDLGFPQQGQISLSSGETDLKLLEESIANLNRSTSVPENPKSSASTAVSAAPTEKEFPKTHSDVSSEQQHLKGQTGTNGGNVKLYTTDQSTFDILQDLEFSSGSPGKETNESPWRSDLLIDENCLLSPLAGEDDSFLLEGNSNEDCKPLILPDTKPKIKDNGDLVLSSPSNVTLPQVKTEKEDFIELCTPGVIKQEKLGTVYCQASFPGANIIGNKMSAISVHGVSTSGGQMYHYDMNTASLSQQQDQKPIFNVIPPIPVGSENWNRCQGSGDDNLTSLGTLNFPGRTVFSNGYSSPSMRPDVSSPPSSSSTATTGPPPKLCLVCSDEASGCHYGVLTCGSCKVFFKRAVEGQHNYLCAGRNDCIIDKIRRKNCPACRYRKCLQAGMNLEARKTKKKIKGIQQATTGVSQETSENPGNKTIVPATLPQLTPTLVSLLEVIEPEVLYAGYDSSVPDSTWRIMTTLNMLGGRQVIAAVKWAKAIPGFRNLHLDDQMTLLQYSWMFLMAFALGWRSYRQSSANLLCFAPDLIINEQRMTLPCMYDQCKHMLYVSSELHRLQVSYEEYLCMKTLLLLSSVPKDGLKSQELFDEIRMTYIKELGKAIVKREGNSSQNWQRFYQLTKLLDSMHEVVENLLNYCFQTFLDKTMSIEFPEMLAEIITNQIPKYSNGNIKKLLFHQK
3',5'-cyclic-AMP phosphodiesterase 4B (Homo sapiens), sequence (Q07343 whole entry, looked up): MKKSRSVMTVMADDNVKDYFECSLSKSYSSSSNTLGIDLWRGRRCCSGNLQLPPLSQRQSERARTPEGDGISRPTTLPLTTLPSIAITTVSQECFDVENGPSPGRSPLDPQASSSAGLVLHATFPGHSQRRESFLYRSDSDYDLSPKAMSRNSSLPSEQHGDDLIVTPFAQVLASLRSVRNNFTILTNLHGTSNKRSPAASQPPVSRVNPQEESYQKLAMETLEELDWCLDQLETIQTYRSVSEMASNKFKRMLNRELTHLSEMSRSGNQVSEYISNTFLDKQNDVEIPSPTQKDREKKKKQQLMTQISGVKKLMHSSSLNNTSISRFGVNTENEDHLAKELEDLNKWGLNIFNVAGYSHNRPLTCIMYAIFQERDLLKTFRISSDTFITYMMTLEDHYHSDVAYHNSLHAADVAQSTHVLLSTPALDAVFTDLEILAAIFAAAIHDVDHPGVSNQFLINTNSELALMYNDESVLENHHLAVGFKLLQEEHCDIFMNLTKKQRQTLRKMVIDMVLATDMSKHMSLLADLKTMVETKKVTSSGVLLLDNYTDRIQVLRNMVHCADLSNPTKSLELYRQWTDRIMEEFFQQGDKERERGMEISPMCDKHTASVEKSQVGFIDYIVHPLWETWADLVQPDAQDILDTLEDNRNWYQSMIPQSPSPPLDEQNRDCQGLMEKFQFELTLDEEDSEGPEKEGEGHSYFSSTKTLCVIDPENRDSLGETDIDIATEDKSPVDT
Cytochrome P450 2C9 (Homo sapiens), sequence (P11712 whole entry, looked up): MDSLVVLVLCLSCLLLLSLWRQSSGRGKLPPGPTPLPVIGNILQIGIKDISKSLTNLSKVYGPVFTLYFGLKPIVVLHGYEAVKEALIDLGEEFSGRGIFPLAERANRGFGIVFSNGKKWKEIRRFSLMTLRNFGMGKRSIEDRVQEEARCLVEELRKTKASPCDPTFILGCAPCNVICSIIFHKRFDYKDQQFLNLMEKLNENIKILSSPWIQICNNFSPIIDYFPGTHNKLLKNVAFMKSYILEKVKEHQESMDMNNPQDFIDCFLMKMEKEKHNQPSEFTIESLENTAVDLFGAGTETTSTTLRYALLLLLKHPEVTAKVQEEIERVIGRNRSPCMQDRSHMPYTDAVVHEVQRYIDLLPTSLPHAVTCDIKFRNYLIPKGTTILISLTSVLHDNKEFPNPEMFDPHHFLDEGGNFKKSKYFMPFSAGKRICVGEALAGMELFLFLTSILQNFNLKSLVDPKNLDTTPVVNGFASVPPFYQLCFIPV
Lysosomal acid glucosylceramidase (Homo sapiens), sequence (P04062 whole entry, looked up): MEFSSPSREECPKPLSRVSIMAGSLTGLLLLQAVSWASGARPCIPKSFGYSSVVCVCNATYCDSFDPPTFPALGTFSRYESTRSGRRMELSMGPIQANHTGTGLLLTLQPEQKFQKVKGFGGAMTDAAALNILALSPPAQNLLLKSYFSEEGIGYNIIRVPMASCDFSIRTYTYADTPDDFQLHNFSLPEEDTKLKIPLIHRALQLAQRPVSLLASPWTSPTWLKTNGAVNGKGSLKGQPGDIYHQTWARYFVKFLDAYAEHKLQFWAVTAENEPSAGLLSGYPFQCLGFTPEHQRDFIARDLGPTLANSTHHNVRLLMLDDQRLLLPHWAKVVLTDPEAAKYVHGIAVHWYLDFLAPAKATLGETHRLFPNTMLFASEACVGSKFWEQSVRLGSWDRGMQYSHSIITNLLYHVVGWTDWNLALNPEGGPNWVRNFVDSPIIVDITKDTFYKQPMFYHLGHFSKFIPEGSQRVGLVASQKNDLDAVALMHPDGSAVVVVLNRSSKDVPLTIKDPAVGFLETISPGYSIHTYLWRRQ
Cytochrome P450 2D6 (Homo sapiens), sequence (P10635 whole entry, looked up): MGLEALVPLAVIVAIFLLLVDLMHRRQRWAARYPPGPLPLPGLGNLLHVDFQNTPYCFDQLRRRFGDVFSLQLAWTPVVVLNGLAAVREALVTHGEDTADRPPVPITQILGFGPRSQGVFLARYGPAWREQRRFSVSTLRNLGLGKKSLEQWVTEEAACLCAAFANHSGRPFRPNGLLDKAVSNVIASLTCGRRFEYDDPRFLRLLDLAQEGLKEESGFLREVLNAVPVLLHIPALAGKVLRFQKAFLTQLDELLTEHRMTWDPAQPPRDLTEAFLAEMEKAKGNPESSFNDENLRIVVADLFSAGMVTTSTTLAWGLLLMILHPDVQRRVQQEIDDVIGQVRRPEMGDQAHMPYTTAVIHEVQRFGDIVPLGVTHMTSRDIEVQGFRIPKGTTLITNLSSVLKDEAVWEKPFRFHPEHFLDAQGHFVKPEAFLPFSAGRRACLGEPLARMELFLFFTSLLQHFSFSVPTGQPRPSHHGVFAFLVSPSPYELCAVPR

CC1=C/C(=N/O)C([C@H]2C=C(C)CC(C)(C)[C@@H]2O)C(C)(C)C1 (stereo not given in full)
inactive: Potency [1] > 11.4 µM | activity change, negative = inhibition [2] -3.8% | Potency [3] | activity change, negative = inhibition [4] -18% | activity, negative = inhibition [5] 0.535% | Potency [6] > 46 µM | Potency [7] > 9.22 µM | Potency [8] | Potency [9] | Potency [11]
active: Potency [10] 2.51 µM | Potency [12] 1.58 µM

Clc1ccc(CSCCc2ccncc2)cc1Cl
active: Potency [3] 0.316 µM | Potency [10] 0.0794 µM | Potency [13] 0.316 µM
inactive: Potency [1] > 11.4 µM | activity change, negative = inhibition [2] -26.7% | activity change, negative = inhibition [4] 2.37% | activity, negative = inhibition [5] 5.37% | Potency [6] > 46 µM | Potency [7] > 9.22 µM | Potency [8] | Potency [9] | Potency [11]

N=C(N)c1ccc(-c2ccc(-c3ccc(C(=N)N)cc3)o2)cc1
inactive: Potency [1] > 11.4 µM | activity change, negative = inhibition [2] 7.04% | Potency [3] | activity change, negative = inhibition [4] 7.72% | activity, negative = inhibition [5] 10.3% | Potency [6] > 46 µM | Potency [7] > 9.22 µM | Potency [8] | Potency [9]

CCOc1ccccc1/C=C(\C#N)C(N)=O
inactive: Potency [1] > 11.4 µM | activity change, negative = inhibition [2] 3.2% | activity change, negative = inhibition [4] -1.04% | activity, negative = inhibition [5] 4.29% | Potency [6] > 46 µM | Potency [7] > 9.22 µM | Potency [8] | Potency [9] | Potency [10]
active: Potency [3] 2 µM

N[C@H]1[C@@H](C(=O)O)[C@H]2C=C[C@H]1C2
inactive: Potency [1] > 11.4 µM | activity change, negative = inhibition [2] 7.53% | Potency [3] | activity change, negative = inhibition [4] 24.6% | activity, negative = inhibition [5] 7.88% | Potency [6] > 46 µM | Potency [7] > 9.22 µM | Potency [8] | Potency [9]

Cc1c(Cl)c(S(N)(=O)=O)cc2c1=NC=NS=2(=O)O
inactive: Potency [1] > 11.4 µM | activity change, negative = inhibition [2] -1% | activity change, negative = inhibition [3] -9.6% [at 2.29 µM] | activity change, negative = inhibition [4] 4.9% | activity, negative = inhibition [5] 1.77% | Potency [6] > 46 µM | Potency [7] > 9.22 µM | Potency [8] | Potency [9] | Potency [10]

N=C(N)SCCN1CCCCC1
inactive: Potency [1] > 11.4 µM | activity change, negative = inhibition [2] 10.8% | Potency [3] | activity change, negative = inhibition [4] 0.176% | activity, negative = inhibition [5] -0.606% | Potency [6] > 46 µM | Potency [7] > 9.22 µM | Potency [8] | Potency [9] | Potency [10] | activity change, negative = inhibition [14] -31.7% [at 11.4 µM] | Potency [13] | Potency [12]

CCCCn1cnc2c(SC)ncnc21
active: Potency [3] 3.16 µM
inactive: Potency [1] > 11.4 µM | activity change, negative = inhibition [2] -0.746% | activity change, negative = inhibition [4] 5.83% | activity, negative = inhibition [5] 8.32% | Potency [6] > 46 µM | Potency [7] > 9.22 µM | Potency [8] | Potency [9]

CC1=CC(C)(C)Nc2ccc(CSc3ccccc3)cc21
active: Potency [3] 0.501 µM | Potency [10] 0.199 µM | Potency [14] 3.98 µM
inactive: Potency [1] > 11.4 µM | activity change, negative = inhibition [2] 3.94% | activity change, negative = inhibition [4] -4.82% | activity, negative = inhibition [5] -11.8% | Potency [6] > 46 µM | Potency [7] > 9.22 µM | Potency [8] | Potency [9] | Potency [11]

C[C@@H](N=C(N)N)C(=O)O
inactive: Potency [1] > 11.4 µM | activity change, negative = inhibition [2] -6.66% | Potency [3] | activity change, negative = inhibition [4] 16.8% | activity, negative = inhibition [5] -6.68% | Potency [6] > 46 µM | Potency [7] > 9.22 µM | Potency [8] | Potency [9]

O=C1c2ccccc2N[C@H](c2cc(Cl)cc(Cl)c2O)N1CCc1ccccn1
inactive: Potency [1] > 11.4 µM | activity change, negative = inhibition [2] -16.9% | activity change, negative = inhibition [3] 5.8% [at 2.29 µM] | activity change, negative = inhibition [4] 5.29% | activity, negative = inhibition [5] -24.9% | Potency [6] > 46 µM | Potency [7] > 9.22 µM | Potency [8] | Potency [9] | Potency [11]
active: Potency [10] 3.16 µM | Potency [14] 0.794 µM | Potency [12] 3.98 µM

Cc1ccc(S(=O)(=O)Nc2cc(=O)[nH]c3c2CCC3)cc1
inactive: activation [15] 2.61%

Cc1ccc2c(c1)N[C@H](c1ccc(C(=O)O)cc1)c1cccn1-2
inactive: activation [15] -21.9%

O=C(NNS(=O)(=O)c1ccccc1)c1cccnc1
inactive: Potency [1] > 11.4 µM | activity change, negative = inhibition [2] 16.3% | activity change, negative = inhibition [3] 2.2% [at 2.29 µM] | activity change, negative = inhibition [4] 7.27% | activity, negative = inhibition [5] 2.24% | Potency [6] > 46 µM | Potency [7] > 9.22 µM | Potency [8] | Potency [9] | Potency [11]

ON(CCc1ccccn1)Cc1ccccc1
inactive: Potency [1] > 11.4 µM | activity change, negative = inhibition [2] -1.79% | activity change, negative = inhibition [4] 10.2% | activity, negative = inhibition [5] -0.0119% | Potency [6] > 46 µM | Potency [7] > 9.22 µM | Potency [8] | Potency [9] | Potency [11]
active: Potency [3] 2.51 µM

COc1ncc2nc(-c3cc(F)cc(F)c3)c(=O)n(C[C@H]3CCCO3)c2n1
inactive: Potency [1] > 11.4 µM | activity change, negative = inhibition [2] -0.553% | activity change, negative = inhibition [4] -10.9% | activity, negative = inhibition [5] -4.03% | Potency [6] > 9.22 µM | Potency [7] > 46 µM | Potency [8] | Potency [9] | Potency [11]
active: Potency [3] 3.16 µM
